This is an account of results in PubChem BioAssay (NCATS).

Assay [1] is described as follows: Cell Viability - BJ (AID 421; calls by dose curve;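 also: potency is read from the fitted curve at half-maximal effect; cells exposed to compound for 40 hours at 37 °C before readout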). The note with it: BJ fibroblast viability, qHTS. A digest of the protocol:
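Cytotoxicity in human BJ foreskin fibroblasts is scored as loss of cellular ATP after a 40-hour exposure, measured by luciferase luminescence. Controls are DMSO and 100 uM tamoxifen.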
(In qHTS, concentration-response curves come from the screen itself.)

Assay [2] in a line: Cell Viability - MRC5 (AID 434; calls by dose curve;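 also: potency is read from the fitted curve at half-maximal effect; cells exposed to compound for 40 hours at 37 °C; potency reflects cytotoxicity seen as loss of intracellular ATP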). The following applies: MRC5 lung fibroblast viability, qHTS. A digest of the protocol:
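MRC5 normal human lung fibroblasts (1500/well) were treated with compounds for 40 hr at 37 °C in complete medium, and viable cells were measured as intracellular ATP by CellTiter-Glo luminescence. AC50 came from Hill fits, normalized to DMSO and 100 uM tamoxifen.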

A short description of assay [3]: Cell Viability - SK-N-SH (AID 435; calls by dose curve; also: potency is read from the fitted curve at half-maximal effect). The note with it: SK-N-SH neuroblastoma cell viability qHTS. The essentials:
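qHTS cytotoxicity: CellTiter-Glo ATP luminescence after 40 h compound exposure of human neuroblastoma SK-N-SH cells at 37 °C. AC50 derived by Hill-equation fitting, with DMSO as basal and 100 uM tamoxifen as full inhibition.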

A short description of assay [4]: Cell Viability - Renal Proximal Tubule (AID 545).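 Also: cells exposed to compound for 40 hours; 0% = DMSO only and -100% = 100 µM tamoxifen; nearly all actives have a fitted effect of over 40% in size.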 The note with it: renal proximal tubule cells viability, primary cells of rat origin; activity change, negative = cytotoxicity: at 91.7 µM (top of the series). The essentials: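 Viability taken as intracellular ATP (CellTiter-Glo luminescence) after 40 hr, 37 °C compound treatment of primary proximal tubule cells from rat kidney, 1000 cells/well; Hill-equation fits of qHTS concentration-response data gave AC50.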

In assay [5] the target is Estrogen receptor (Homo sapiens) (UniProt P03372). Description: qHTS assay for small molecule antagonists of estrogen receptor alpha signaling (AID 588513; active = well fitted curve in the direction sought with a large enough effect in the signal ratio, with a control signal flat, not every such curve was filed as active; the % refers to the signal ratio; also: % is scaled to controls: 0 for no effect and ±100 for the full control effect). The note with it: ER-alpha-UAS-bla HEK293, beta-lactamase ratio, antagonist mode; series mostly up to 76.9 µM. The essentials:
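Antagonist mode: inhibition of 0.5 nM 17-beta-estradiol-driven beta-lactamase reporter in HEK 293 ER-alpha-UAS-bla cells, 18 h at 37C, CCF4 readout after 2 h at RT. Normalised to estradiol and DMSO; titration fitted to Hill.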

For assay [6] the target is unchanged. Put plainly: qHTS assay for small molecule agonists of estrogen receptor alpha signaling (AID 588514; calls by dose curve; also: potency is read from the fitted curve at half-maximal effect; nearly all actives have a fitted effect of over 70% in size). The following applies: ER-alpha-UAS-bla HEK293, beta-lactamase ratio, 18 h; series mostly up to 76.8 µM. The essentials: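 Cells were plated at 5000/well, incubated 4 hrs at 37 C, dosed with compound titration series, incubated 18 hrs at 37 C, loaded with CCF4 dye for 2 hrs at RT, then fluorescence was read.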

For assay [7], the target named is Glucocorticoid receptor (Homo sapiens) (UniProt P04150). Put plainly: qHTS assay for small molecule agonists of glucocorticoid receptor signaling (AID 588532; active = well fitted curve in the direction sought with a large enough effect in the signal ratio, with a control signal flat; the % refers to the signal ratio;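 also: 100% = dexamethasone at 0.1 µM and 0% = DMSO only wells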). The note with it: HeLa MMTV-bla, beta-lactamase ratio, agonist, 18 h; stronger effect = higher value; percent of dexamethasone control, DMSO zero. A digest of the protocol:
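Stimulation of a glucocorticoid response element-driven beta-lactamase gene was measured in HeLa cells. Responses were scaled between DMSO basal and 0.1 uM dexamethasone, then fitted for half-maximal stimulation.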

For assay [8] the target is unchanged. Description: qHTS assay for small molecule antagonists of glucocorticoid receptor signaling (AID 588533; active = well fitted inhibition curve with a large enough effect in the signal ratio, with a control signal flat, not every such curve was filed as active; the % refers to the signal ratio;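 also: cells stimulated with 2 nM dexamethasone as agonist; % is scaled to controls: 0 for no effect and ±100 for the full control effect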). The note with it: HeLa MMTV-bla, GRE beta-lactamase ratio, antagonist mode, 18 h; series mostly up to 76.8 µM. The essentials: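 Antagonist-mode qHTS: compound titrations added to GRE-bla HeLa cells, then dexamethasone 2 nM final; 18 h, 37 C. CCF4 FRET fluorescence normalized to dexamethasone and DMSO; IC50 from Hill fit.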

Assay [9] in a line: qHTS assay for small molecule antagonists of peroxisome proliferator-activated receptor delta signaling (AID 588535; active = well fitted inhibition curve with a large enough effect in the signal ratio, with a control signal flat, not every such curve was filed as active; the % refers to the signal ratio;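 as to max response: cells co-treated with a PPAR-delta agonist as stimulator during compound exposure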). The following applies: HEK293T PPARd-UAS-bla, beta-lactamase FRET ratio, 18 h; 460 nm channel. The essentials: (§1)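 Reporter: UAS-bla under PPAR-delta response element, HEK293T host. Medium: 2% charcoal/dextran FBS. Dosing: titration, 18 hrs, 37 C. Detection: CCF4, 2 hrs RT, 405 ex/460 and 530 em.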

The target of assay [10] is Peroxisome proliferator-activated receptor delta (Homo sapiens) (UniProt Q03181). The assay is described as above. The following applies: HEK293T PPARd-UAS-bla, beta-lactamase FRET ratio, 18 h; series mostly up to 76.7 µM. The essentials:
as §1

In assay [11] the target is Peroxisome proliferator-activated receptor gamma (Homo sapiens) (UniProt P37231). Description: qHTS assay for small molecule antagonists of peroxisome proliferator-activated receptor gamma signaling (AID 588537; active = well fitted inhibition curve with a large enough effect in the signal ratio, with a control signal flat, not every such curve was filed as active; the % refers to the signal ratio;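 also: reporter cells co-stimulated with 50 nM rosiglitazone agonist during compound treatment; % of control where 0% means no effect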). The following applies: HEK293 PPARg-UAS-bla, beta-lactamase ratio, antagonist mode; series mostly up to 76.8 µM. The essentials: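 We seeded GeneBLAzer HEK293 reporter cells at 3000 per well, allowed 6-6.5 h attachment at 37 C, then co-treated with test compound titrations and 50 nM rosiglitazone overnight (16 h). Inhibition was quantified from 460/530 nm emission ratios.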
Peroxisome proliferator-activated receptor gamma (Homo sapiens), sequence (P37231 whole entry, looked up): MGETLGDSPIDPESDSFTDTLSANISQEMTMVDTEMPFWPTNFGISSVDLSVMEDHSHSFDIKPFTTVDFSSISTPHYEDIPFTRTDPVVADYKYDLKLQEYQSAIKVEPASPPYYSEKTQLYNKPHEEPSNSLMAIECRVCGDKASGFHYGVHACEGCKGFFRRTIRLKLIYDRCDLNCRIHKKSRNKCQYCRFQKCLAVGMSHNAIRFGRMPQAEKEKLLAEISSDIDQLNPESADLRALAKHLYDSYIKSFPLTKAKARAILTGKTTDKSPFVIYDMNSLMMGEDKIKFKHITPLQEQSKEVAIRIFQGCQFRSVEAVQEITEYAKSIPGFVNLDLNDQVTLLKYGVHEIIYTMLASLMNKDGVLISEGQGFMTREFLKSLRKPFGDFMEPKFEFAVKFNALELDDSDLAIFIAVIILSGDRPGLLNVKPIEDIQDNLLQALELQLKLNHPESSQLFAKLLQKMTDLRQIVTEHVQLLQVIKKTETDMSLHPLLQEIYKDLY

The target in assay [12] is Vitamin D3 receptor (Homo sapiens) (UniProt P11473). Put plainly: qHTS assay for small molecule antagonists of vitamin D receptor signaling (AID 588541; calls by dose curve;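 also: receptor activated by calcitriol during compound treatment; % is scaled to controls: 0 for no effect and ±100 for the full control effect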). The following applies: HEK293T VDR-UAS-bla, beta-lactamase ratio, antagonist mode; series mostly up to 76.7 µM. The essentials: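 VDR-UAS-bla HEK293T cells (2000/well, 2% charcoal-stripped FBS) were treated with titrated compounds plus 1-alpha,25-dihydroxyvitamin D3 (50 nM or 3 nM final) for 16 h at 37 C. CCF4 beta-lactamase fluorescence was read; Hill fits gave IC50.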
Vitamin D3 receptor (Homo sapiens), sequence (P11473 whole entry, looked up): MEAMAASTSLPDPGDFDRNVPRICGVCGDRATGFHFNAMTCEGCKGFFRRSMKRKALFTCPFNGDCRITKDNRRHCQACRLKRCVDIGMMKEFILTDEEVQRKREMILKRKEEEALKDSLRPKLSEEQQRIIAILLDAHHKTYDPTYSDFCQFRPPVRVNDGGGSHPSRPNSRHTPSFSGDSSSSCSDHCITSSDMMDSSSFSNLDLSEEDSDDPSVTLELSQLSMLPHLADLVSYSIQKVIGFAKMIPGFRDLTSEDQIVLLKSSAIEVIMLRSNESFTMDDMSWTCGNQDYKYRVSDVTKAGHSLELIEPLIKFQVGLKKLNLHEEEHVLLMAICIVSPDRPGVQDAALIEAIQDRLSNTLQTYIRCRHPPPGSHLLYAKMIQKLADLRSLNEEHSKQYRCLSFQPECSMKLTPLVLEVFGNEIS

The subject of the next assay is GB4. Put plainly: qHTS profiling for inhibitors of Plasmodium falciparum proliferation (AID 504749). Also: nearly all actives have a fitted effect of over 60% in size. Also: potency is read from the fitted curve at half-maximal effect. The note with it: P. falciparum in erythrocytes, SYBR Green DNA, 72 h; series mostly up to 28.7 µM. The essentials:
(§2)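 Parasite proliferation within erythrocytes, 72 h exposure. Endpoint: SYBR Green I fluorescence after overnight lysis at room temperature. Controls: 0.29 uM artemisinin, DMSO.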

Another assay deals with CP291. Described as above. The note with it: P. falciparum in erythrocytes, SYBR Green DNA, 72 h; series mostly up to 28.7 µM. The essentials: as §2
Another assay has as its system CP297. The assay is described as above. The following applies: P. falciparum in erythrocytes, SYBR Green DNA, 72 h; series mostly up to 28.7 µM. The essentials: as §2
Assay [13] addresses Muscarinic acetylcholine receptor M1 (Rattus norvegicus) (UniProt P08482). Put plainly: qHTS Assay for Antagonists of Acetylcholine Muscarinic M1 Receptor: Measurement of IP-One Response (AID 944). Also: nearly all actives have a fitted effect of over 75% in size. The following applies: CHO-M1 cells, IP-One HTRF, antagonist mode; series mostly up to 46.1 µM. The essentials: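 M1-CHO (rat), 2000 cells/well, overnight recovery; cpd 10 min; carbachol EC80 (200 nM), 30 min, HEPES buffer + 50 mM LiCl pH 7.4; IP-One HTRF, Ex 337, Em 620/665 nm.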

The next assay concerns CP268. Put plainly: qHTS profiling for inhibitors of Plasmodium falciparum proliferation (AID 504749). Also: nearly all actives have a fitted effect of over 60% in size. Also: potency is read from the fitted curve at half-maximal effect. The following applies: P. falciparum in erythrocytes, SYBR Green DNA, 72 h; series mostly up to 28.7 µM. A digest of the protocol: as §2
The test system of a further assay is CP305. Described as above. The note with it: P. falciparum in erythrocytes, SYBR Green DNA, 72 h; series mostly up to 28.7 µM. The essentials:
as §2

The next assay concerns ECU. The description is as above. The following applies: P. falciparum in erythrocytes, SYBR Green DNA, 72 h; series mostly up to 28.7 µM. The essentials: as §2
Another assay relates to TAB109. Described as above. The note with it: P. falciparum in erythrocytes, SYBR Green DNA, 72 h; series mostly up to 28.7 µM. A digest of the protocol: as §2

Values joined by “and” are separate entries in the source; they are usually repeats but may differ in a detail not shown here. Identical values can stand only once. Records with an inconclusive call do not appear. Active and inactive are the calls of the source. Unless noted, calls follow the shape of the dose curve; as a rule, active = well fitted curve in the direction sought with a large enough effect; inconclusive = small, poorly fitted or top-dose-only effect, or another doubt; inactive = no such curve, though single readings can be large; an effect the other way counts as inactive or inconclusive.

Glucocorticoid receptor (Homo sapiens), sequence (P04150 whole entry, looked up): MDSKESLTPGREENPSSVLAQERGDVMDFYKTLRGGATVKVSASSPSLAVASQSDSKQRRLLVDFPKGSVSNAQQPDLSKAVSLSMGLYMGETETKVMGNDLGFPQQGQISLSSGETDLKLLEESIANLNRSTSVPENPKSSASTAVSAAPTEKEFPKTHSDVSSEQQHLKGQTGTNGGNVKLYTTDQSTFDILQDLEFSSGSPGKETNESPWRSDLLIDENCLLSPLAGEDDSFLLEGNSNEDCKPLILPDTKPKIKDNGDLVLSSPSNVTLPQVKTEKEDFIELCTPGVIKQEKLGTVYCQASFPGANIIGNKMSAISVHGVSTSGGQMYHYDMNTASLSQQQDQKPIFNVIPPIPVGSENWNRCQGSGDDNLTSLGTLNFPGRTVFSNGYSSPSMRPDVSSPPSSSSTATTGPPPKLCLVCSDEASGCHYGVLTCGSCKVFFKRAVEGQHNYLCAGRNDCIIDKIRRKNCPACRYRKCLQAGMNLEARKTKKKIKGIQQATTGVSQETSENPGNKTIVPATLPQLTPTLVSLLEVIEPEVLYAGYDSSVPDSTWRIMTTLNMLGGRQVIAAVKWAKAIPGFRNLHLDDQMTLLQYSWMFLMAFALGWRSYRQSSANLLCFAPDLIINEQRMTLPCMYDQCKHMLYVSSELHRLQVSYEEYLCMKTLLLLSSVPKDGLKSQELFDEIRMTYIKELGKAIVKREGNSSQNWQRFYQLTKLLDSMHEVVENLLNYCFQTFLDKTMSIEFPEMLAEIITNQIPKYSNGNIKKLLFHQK
Estrogen receptor (Homo sapiens), sequence (P03372 whole entry, looked up): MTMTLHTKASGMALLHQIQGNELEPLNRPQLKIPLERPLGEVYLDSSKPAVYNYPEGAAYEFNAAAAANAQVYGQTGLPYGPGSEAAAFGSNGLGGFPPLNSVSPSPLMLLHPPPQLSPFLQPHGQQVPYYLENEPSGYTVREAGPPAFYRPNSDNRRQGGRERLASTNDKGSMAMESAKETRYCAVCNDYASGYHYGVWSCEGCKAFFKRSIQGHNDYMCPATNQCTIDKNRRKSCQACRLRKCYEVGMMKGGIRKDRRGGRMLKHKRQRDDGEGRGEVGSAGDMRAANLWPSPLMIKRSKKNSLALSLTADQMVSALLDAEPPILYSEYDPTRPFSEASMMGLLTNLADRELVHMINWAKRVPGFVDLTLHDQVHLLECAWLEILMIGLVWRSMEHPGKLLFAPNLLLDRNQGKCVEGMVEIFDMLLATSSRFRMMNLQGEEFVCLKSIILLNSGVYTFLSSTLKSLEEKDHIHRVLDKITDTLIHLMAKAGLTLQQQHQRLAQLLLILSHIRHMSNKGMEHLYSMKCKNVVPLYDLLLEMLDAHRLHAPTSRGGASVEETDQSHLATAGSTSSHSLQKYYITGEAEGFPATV
Muscarinic acetylcholine receptor M1 (Rattus norvegicus), sequence (P08482 whole entry, looked up): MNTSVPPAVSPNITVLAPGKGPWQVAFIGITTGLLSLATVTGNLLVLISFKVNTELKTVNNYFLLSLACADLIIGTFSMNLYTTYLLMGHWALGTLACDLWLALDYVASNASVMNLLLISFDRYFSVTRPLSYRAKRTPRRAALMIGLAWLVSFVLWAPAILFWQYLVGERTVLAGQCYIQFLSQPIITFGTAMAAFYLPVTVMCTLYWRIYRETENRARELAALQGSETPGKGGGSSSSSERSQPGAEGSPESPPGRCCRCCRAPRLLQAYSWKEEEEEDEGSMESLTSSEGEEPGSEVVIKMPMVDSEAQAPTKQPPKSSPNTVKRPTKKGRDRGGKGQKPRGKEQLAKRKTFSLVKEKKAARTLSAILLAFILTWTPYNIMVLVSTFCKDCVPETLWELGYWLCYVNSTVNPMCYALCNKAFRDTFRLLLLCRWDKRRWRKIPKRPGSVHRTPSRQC
Peroxisome proliferator-activated receptor delta (Homo sapiens), sequence (Q03181 whole entry, looked up): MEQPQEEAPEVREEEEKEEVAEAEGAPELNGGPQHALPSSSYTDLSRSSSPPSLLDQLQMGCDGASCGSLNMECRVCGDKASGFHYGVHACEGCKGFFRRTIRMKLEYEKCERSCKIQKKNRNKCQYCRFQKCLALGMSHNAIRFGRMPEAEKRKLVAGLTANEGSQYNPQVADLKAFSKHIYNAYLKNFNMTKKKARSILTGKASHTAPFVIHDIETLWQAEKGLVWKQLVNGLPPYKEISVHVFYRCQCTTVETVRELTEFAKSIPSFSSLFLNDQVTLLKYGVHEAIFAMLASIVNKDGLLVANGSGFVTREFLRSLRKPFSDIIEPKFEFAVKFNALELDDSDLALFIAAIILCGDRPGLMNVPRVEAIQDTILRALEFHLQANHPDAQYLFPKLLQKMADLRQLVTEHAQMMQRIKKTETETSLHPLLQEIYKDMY

As to `CC(CCC(=O)O)(c1ccc(O)cc1)c1ccc(O)cc1`, the Potency is > 92 µM (inactive) in assay [1], > 92 µM (inactive) in assay [2], > 92 µM (inactive) in assay [3] and 12.6 µM (active) in assay [6]. The Potency entry in assay [4], in assay [8], in [11] and in assay [12] was “inactive” each time. Also, the outcome in assay [5] and in assay [10] was inactive. Further, the activation in assay [7] is 3.51% (inactive) and -3.34% (inactive). For the same compound, the max response in assay [9] is -42.6% and 42.4%.
For `CCc1ccc2c(c1)N(C[C@H](C)CN(C)C)c1ccccc1S2`, in the assay with GB4, the Potency is 7.57 µM (active).
Consider `CC(=O)N1CCN(c2ccc(OC[C@@H]3CO[C@@](Cn4ccnc4)(c4ccc(Cl)cc4Cl)O3)cc2)CC1`, for which the Potency result with CP291 and in the assay on CP297 was “inactive” in each case.
In the case of `N=c1ccn2c(n1)O[C@@H]1[C@@H](O)[C@H](CO)O[C@H]12`, the Potency result in assay [13] is “inactive”.
Same read-out and setting: with `Cc1nnc(SCC2=C(C(=O)O)N3C(=O)[C@@H](NC(=O)Cn4cnnn4)[C@@H]3SC2)s1` the entry was “inactive”.
Consider `COc1cc2nc(N(C)CCCNC(=O)[C@@H]3CCCO3)nc(N)c2cc1OC`, for which the Potency entry with CP268, in the assay on CP291, with CP297, in the assay on CP305, with ECU and in the assay with GB4 was “inactive” each time. In addition, the Potency entry in the assay on TAB109 is “inactive”.
Take `C(=C/c1ccccc1)/CN1CCN(C(c2ccccc2)c2ccccc2)CC1`: the Potency entry in the assay on CP268, with CP305, with ECU and in the assay on TAB109 was “inactive” each time.
